High-throughput results: PubChem BioAssay, National Center for Advancing Translational Sciences (NCATS)
Sfp PPTase inh = Sfp phosphopantetheinyl transferase inhibition. Q9F4F7. Biochemical Sfp PPTase activity, qHTS. Potency, µM, usual class: inhibitors. 3.5% of 310,000 active. AID 1490;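 further: the enzyme is Sfp with the accession as filed and its product quenches rhodamine fluorescence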
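Compounds were incubated with enzyme (final 15 nM) for 15 min at room temperature before substrate addition started the reaction. Fluorescence at 525 nm excitation, 598 nm emission was recorded immediately and after 30 minutes.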
G9a block = inhibitors of human histone lysine methyltransferase G9a. 8.8% of 350,000 active. Q96KQ7. AID 504332. Potency, µM (doses to about 102 µM), most hits filed as inhibitors. G9a H3K9 monomethylation, AlphaScreen, 2 h; further: nearly all actives have a fitted effect of over 75% in size
Target sequence (Q96KQ7 913-1193 limits assumed): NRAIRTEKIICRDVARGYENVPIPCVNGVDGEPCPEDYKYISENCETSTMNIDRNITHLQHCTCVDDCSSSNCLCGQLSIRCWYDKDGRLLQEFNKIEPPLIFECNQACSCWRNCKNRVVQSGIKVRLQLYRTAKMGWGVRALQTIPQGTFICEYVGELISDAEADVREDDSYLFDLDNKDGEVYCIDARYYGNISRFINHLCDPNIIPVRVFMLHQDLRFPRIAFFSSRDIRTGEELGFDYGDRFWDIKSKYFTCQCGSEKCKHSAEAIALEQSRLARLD
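G9a (20 nM) preincubated 15 min RT with compounds, then 500 nM biotinylated H3K9 peptide and 20 uM SAM added; 2 h RT reaction. Monomethyl-H3K9 product detected by AlphaScreen with anti-H3K9me1 antibody, streptavidin donor and anti-rabbit IgG acceptor beads.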
JMJD2A Tudor inh = JMJD2A Tudor domain (human) inhibition; AID 504339; Potency, µM (doses to about 114 µM), usual class: inhibitors; 4.4% of 390,000 active; AlphaScreen JMJD2A-Tudor / H3K4me3 peptide binding; O75164; further: nearly all actives have a fitted effect of over 50% in size
HP1b binding inh = inhibitors of HP1-beta chromodomain binding to methylated histone tails. 0.56% of 390,000 active. Potency, µM (highest dose often 114 µM), most hits filed as inhibitors. P83916. AlphaScreen HP1-beta / biotin-H3K9me3 peptide binding. AID 540317; further: nearly all actives have a fitted effect of over 70% in size
Target sequence (P83916 whole entry, looked up): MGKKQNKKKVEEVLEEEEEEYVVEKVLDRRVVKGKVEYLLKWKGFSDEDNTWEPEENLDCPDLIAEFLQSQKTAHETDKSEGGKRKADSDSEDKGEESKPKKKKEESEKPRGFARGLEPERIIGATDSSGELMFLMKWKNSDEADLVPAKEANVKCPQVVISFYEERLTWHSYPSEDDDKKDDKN
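HP1-beta protein (50 nM final) preincubated 30 min at room temperature with biotinylated H3(1-18)K9me3 peptide (50 nM) in PBS pH 7.4, 0.01% Tween-20, then compound added for 30 min. AlphaScreen streptavidin donor/nickel chelate acceptor beads (10 ug/mL final), 30 min dark, luminescence read.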
BAZ2B inh = blocks human BAZ2B. Q9UIF8. AlphaScreen BAZ2B-H3K14Ac peptide displacement. Potency, µM (titrated, usually from 114 µM), usual class: inhibitors. 4.4% of 360,000 active; further: nearly all actives have a fitted effect of over 60% in size
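Complex of BAZ2B and biotin-H3K14Ac (50 nM apiece) forms over 30 min at RT, then faces library compounds up to 110 uM for another 30 min; AlphaScreen beads added, 20 min dark incubation, luminescence read.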
L3MBTL1 block = inhibitors of human L3MBTL1; 0.66% of 230,000 active; Q9Y468; Potency, µM (top dose mostly 57.1 µM), hits mostly inhibitors; AlphaScreen L3MBTL1–H3K9me1 peptide binding; further: nearly all actives have a fitted effect of over 60% in size
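Displacement of a biotinylated histone H3(1-15) peptide monomethylated at Lys9 (75 nM) from L3MBTL1 (50 nM) was measured by AlphaScreen after a 30 min room-temperature compound incubation; cefsulodin titration served as intraplate control.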
Numbers stand for hits; - = inactive; ? = inconclusive; . = not tested or not shown; ! = not active in a repeat; [ ] = remark or other dose. A selection: hits, their analogues and other compounds. The true share with any hit is near 12%. The call rests on the fitted dose curve; in most records, active means well fitted curve in the direction sought with a large enough effect; inconclusive means small, poorly fitted or top-dose-only effect, or another doubt; inactive means no such curve, though single readings can be large; an effect the other way counts as inactive or inconclusive.

SMILES	Sfp PPTase inh	G9a block	JMJD2A Tudor inh	HP1b binding inh	BAZ2B inh	L3MBTL1 block
Fc1cccc(/C=N/Nc2nccnc2Cl)c1	-	-	-	-	-	-
O=C(CCN1C(=O)/C(=C/c2ccccc2Cl)SC1=S)N1CCCC1	-	-	?	?	25µM	.
COc1c(Cl)cc(Cl)cc1CNCCNCC(C)O (stereo unspecified)	-	35.5µM	?	-	-	-
O=C(Nc1cccc(-c2csc(Nc3ccccc3)n2)c1)c1cc([N+](=O)[O-])cc(C(F)(F)F)c1	-	50.1µM	-	-	-	-
O=C1CSC(=S)N1N=Cc1ccccc1O	.	.	18µM	?	.	.
COC(=O)c1cccc2c1-c1ccccc1/C2=N\NC(N)=O	-	-[2.33 µM]	-	-	-	.
Cc1ccccc1CNC(=O)c1oc2c(c1C)-c1nn(Cc3ccc(Cl)cc3)cc1CC2	.	-	-	-	-	.
COc1cccc(Cn2c(C)c(CNCc3ccccc3Cl)c(C(=O)O)c2C)c1	.	-	-	-	-	.
CCOc1cccc(C(=O)Nc2ccc(-c3nc4ncccc4o3)cc2C)c1	.	-	-	-	-	.
C=CCn1c(COc2ccc(Cl)cc2)nnc1SCC(=O)c1c(N)n(C)c(=O)n(C)c1=O	-	-	-	-	?	-
O=C(CSc1n[nH]c(-c2cccnc2)n1)Nc1ccccc1	-	-	-	-	-	-
Cc1ccc(S(=O)(=O)N(C)c2ccc(N)cc2)cc1	-	-	-	-	-	.
Cc1nc(N2CCN(S(=O)(=O)c3ccccc3)CC2)c2cc(-c3ccccc3)sc2n1	-	?	-	-	-	.
c1coc(CNC2CCCCC2)c1	?	?	7.08µM	-	?	-
COc1ccc(C2=C(C)C(N3CCC(C(=O)Nc4cc(C)ccc4C)CC3)=NS2(=O)=O)cc1	.	-	-	-	-	.
S=c1[nH]nc(-c2ccc(Cl)cc2)n1/N=C/c1ccco1	-	0.891µM	39.8µM	-	-	-
COC/C=C/C1=CC2=CC(=O)C(C)(OC(=O)c3cnc4ccccc4n3)C(=O)C2=CN1c1ccc(CO)cc1 (stereo unspecified)	56µM!	.	.	.	10µM	3.2µM
CC1CN(CCOc2ccc(Cl)cc2Cl)CC(C)O1 (stereo unspecified)	-	?	8.9µM	?	-	-
CCc1ccc(C(=O)NC(=S)Nc2ccc3c(c2)OCCO3)cc1	?	?	?	?	?	-
Cc1cc(Cl)ccc1NC(=O)CCCn1nc(C)c2c(C)n(-c3ccccc3)nc2c1=O	.	-	-	-	-	.
Cc1ccc(Cn2c(O)c(N=NC(=S)Nc3ccccc3F)c3ccccc32)cc1	-	11µM	?	-	40µM	.
O=C1c2ccc(O)c(O)c2C(=O)c2c(O)ccc(O)c21	-	?	.	.	.	.
N#C/C(=C\N1CCN(Cc2ccc3c(c2)OCO3)CC1)c1nc2ccccc2s1	-	40µM	?	-	-	-
CCOC(=O)CC(=O)CSc1nc2c(cc1C#N)CCCCC2	?	7.94µM	50.1µM	-	-	-
Cc1nc2ccccc2c2oc(C(=O)N3CCN(C4CCCCC4)CC3)cc12	-	-	-	-	-	-
SMILES	Sfp PPTase inh	G9a block	JMJD2A Tudor inh	HP1b binding inh	BAZ2B inh	L3MBTL1 block
O=C(Nc1ccc(N2CCCCC2)cc1)c1ccccc1	-	?	-	-	-	-
Cc1cc(C)n(-c2nnc(C)c(=O)[nH]2)n1	63µM	2µM	1µM	-	7.1µM	?
CC(C)(C)c1ccc2c(c1)N(CC(=O)O)C(=O)CO2	-	-	-	-	-	-
Cc1ccc(CSc2nnc([C@@H](N)C(C)C)o2)cc1	.	-	-	-	-	.
CC(=O)c1ccc(N2CCN(c3ncnc4c3cnn4-c3cc(Cl)ccc3C)CC2)cc1	.	-	-	-	-	.
CCC(C)(C)C1CCC2(CC1)NC(=S)N(c1ccccc1)N2 (stereo unspecified)	79µM	8.9µM	-	-	?	-
CC(Oc1cccc(Cl)c1)C(=O)Nc1ccccc1N1CCCC1 (stereo unspecified)	.	50.1µM	?	-	-	-
COc1cccc(-n2c(N)c(C#N)c3ccc([N+](=O)[O-])cc3c2=O)c1	-	-	.	.	-	-
Cc1ccc(N2CCN(C(=S)c3ccc(-c4ccccc4[N+](=O)[O-])o3)CC2)cc1	18µM	7.1µM	32µM	14µM	10µM	-
CC1CCCC(N2CCN(C(=O)c3cccc(F)c3)CC2)C1 (stereo unspecified)	-	?	4.5µM	?	50µM	.
CC(C)(C)c1ccc(-c2n[nH]c(=S)n2CC2CCCO2)cc1 (stereo unspecified)	-	7.94µM	31.6µM	-	-	-
Fc1cccc(NCc2ccoc2)c1	-	40µM	-	-	-	-
COc1ccc(C)cc1Nc1n[n+](-c2ccccc2)c(-c2ccc(SC)cc2)s1	?	44.7µM	?	-	56.2µM	-
Cc1cc(=O)[nH]c(Nc2c(C)n(C)n(-c3ccccc3)c2=O)n1	-	-[12.7 µM]	-	-	-	-[11.4 µM]
Cc1cccc(Oc2coc3cc(OCC(=O)NC4CCCCC4)ccc3c2=O)c1	.	-	-	-	-	.
CC(=O)c1ccc(N2CCN(CC(O)COC(c3ccccc3)c3ccccc3C)CC2)cc1 (stereo unspecified)	?	8.91µM	4.47µM	44.7µM	25.1µM	.
COc1ccccc1Nc1nc(C)nc(N)c1S(=O)(=O)c1ccccc1	.	-	-	-	-	.
O=C(O)c1ccccc1C(=O)NNc1ccc(F)cc1	?	?	40µM	-	-	-
CCC(=O)Oc1oc(-c2ccccc2)nc1C=Nc1ccc(C)cc1	-	?	-	-	-	-
c1cncc(-c2noc(-c3ccco3)n2)c1	-	-	-	-	-	-
